Consider 31 compounds from PubChem BioAssay (NCI).

This is part of a sample that, as a whole, favours compounds with a hit. Of some 83,000 tested, about 20% had one in any assay.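 Cell lines were cultured in 96-well plates, exposed to a single compound concentration, and assessed for percent growth 48 hours later.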 Unmarked numbers belong to inactive results. The source made the active and inactive calls. The calls were made as follows: active = growth percent below 10; inactive = the rest.

In one test the test system is NCI-H23 lung. In words: NCI-60 one-dose screen, 48 h (100 = growth as untreated, 0 = no growth, -100 = all killed). To be noted: 10 µM unless noted.
Turning to `Cc1cc(Cl)cc(NS(=O)(=O)c2ccc(-c3cnc(C4CC4)o3)cc2)c1`, the growth was 35.7%.
Still for that read-out and setting: the same measure for `COc1cc(/C=N/n2cnc3oc(-c4ccccc4)cc3c2=N)cc(CN2CCCCC2)c1O`: -56.4% (active).
On the same count and under the same terms, to `CCOC(=O)c1c(NC(=O)c2ccc(C(C)(C)C)cc2)sc2cc(OCCN3CCCCC3)ccc12` belongs 88.6%.
Same read-out and setting: to `NS(=O)(=O)Oc1ccc2nc(Nc3ccc(F)c(F)c3)ccc2c1` belongs 96.3%; to `CC(=O)c1sc(Nc2cccc(Nc3nc(C)c(C)s3)c2)nc1C`, 63.2%.
Turning to `CCCCCCNC(=O)Oc1ccc(/C(=C(\C)c2ccc(OC)cc2)c2ccc(OCCN(C)C)cc2)cc1`, the growth is 84.4%.
For the compound `Cc1cccc(NC(c2cc3cccc4ccc5cccc2c5c43)c2nnnn2C(C)(C)C)c1C` (stereo unspecified), the growth is 82.2%.
As to `CCOC(=O)c1c(NCC(=O)Nc2cccc([N+](=O)[O-])c2)sc2c1CCCC2`, the growth is -70.8% (active).
Still for that read-out and setting: to `O=c1oc2ccc(-c3ccc(F)cc3F)cc2c(=O)n1-c1ccc(F)c(F)c1` belongs 2.21% (active).
Same read-out and setting: to `Brc1cccc(/C=N/Nc2nc(N/N=C/c3cccc(Br)c3)nc(N3CCOCC3)n2)c1` belongs 43.1%.
Still for that read-out and setting: the same measure for `N#C/C(=C\c1ccc2ccccc2c1)C(=O)Nc1sc2c(c1C#N)CCC2`: 99.5%.

A further test deals with NCI-H226 lung. The description is as above. To be noted: 10 µM unless noted.
In the case of `COc1cc(C2=NN(C(C)=O)C(c3ccc(N4CCOCC4)cc3)C2)cc(OC)c1OC` (stereo unspecified), the growth was 96.5%.
Still for that read-out and setting: to `COc1ccc([C@H]2c3[nH]c4ccccc4c3C[C@@H]3C(=O)N(C4CCN(Cc5ccccc5)CC4)CC(=O)N23)c(OC)c1` belongs 82.3%; to `COc1ccc([C@H]2[C@H](O)C(=O)N2c2cc(OC)c(OC)c(OC)c2)cc1Cl`, 21.6%.
Still for that read-out and setting: to `COc1ccc(/C=C/C(=O)c2nnn(-c3ccc(C(=O)O)cc3)c2C)cc1OC` belongs 100%; to `O=[N+]([O-])c1ccc(-c2nnc(SCc3ccc(O)c4ncccc34)n2-c2ccccc2)cc1`, 87.3%.
On the same count and under the same terms, the same measure for `O=C(NCCCNc1cc(-c2cn(-c3ccccc3)nc2-c2cccc(O)c2)ccn1)Nc1cccc(C(F)(F)F)c1`: 62%; for `CC(C)C(=O)Nc1ccc(-c2nc(-c3cccc(O)c3)c(-c3ccnc(Br)c3)[nH]2)cc1`: 65.4%.
For the compound `Cc1cc(F)cc(NS(=O)(=O)c2ccc(-c3cnc(C4CC4)o3)cc2)c1`, the growth was 53.8%.
The same measure, in the same setting: the same measure for `CCOC(=O)c1c(NCC(=O)Nc2cccc(Cl)c2)sc2c1CCCC2`: 69.8%.
Still for that read-out and setting: the same measure for `O=S(=O)(Nc1cc(Cl)cc(Cl)c1)c1ccc(-c2cnc(C3CC3)o2)cc1`: 43.4%; for `COc1cc2c3c(n(CCCNC4CCC4)c(=O)c2cc1OC)-c1cc2c(cc1C3=O)OCO2`: 70.6%.
On the same count and under the same terms, to `CCOC(=O)Nc1cccc(-n2cnc3cc(-c4ccc(O)cc4)ccc32)c1` belongs 33.3%; to `CC(=O)NC(C)(C)C(=O)N[C@@H](C)C(=O)NC(C)(C)C(=O)N[C@@H](C)C(=O)NC(C)(C)C(=O)N[C@@H](C)C(=O)N[C@@H](CCC(N)=O)C(=O)NC(C)(C)C(=O)N[C@H](C(=O)NC(C)(C)C(=O)NCC(=O)N[C@@H](CC(C)C)C(=O)NC(C)(C)C(=O)N1CCC[C@H]1C(=O)N[C@H](C(=O)NC(C)(C)C(=O)NC(C)(C)C(=O)N[C@@H](CCC(N)=O)C(=O)N[C@@H](CCC(N)=O)C(=O)N[C@H](CO)CC1CCCCC1)C(C)C)C(C)C`, 35% [5 µM].
For `Cc1nn(-c2ccc(Cl)cc2)c(C)c1N=Nc1ccc2oc(=O)ccc2c1`, the growth was 92.9%.
As to `O=C(NCCNc1cc(-c2cn(-c3ccccc3)nc2-c2cccc(O)c2)ccn1)Nc1ccc(Cl)c(C(F)(F)F)c1`, the growth was 81.5%.
Turning to `CN(c1ccc(Br)cc1)S(=O)(=O)c1ccc(-c2cnc(C3CC3)o2)cc1`, the growth was 62.4%.
With `CC(C)C[C@H]1C(=O)O[C@H](C(C)C)C(=O)N(C)[C@@H](C(C)C)C(=O)O[C@H](C(C)C)C(=O)N(C)[C@@H](C(C)C)C(=O)O[C@H](C(C)C)C(=O)N1C`, the growth is 20.5%.
On the same count and under the same terms, to `CCCC(=O)NC(c1cccnc1)c1cc(Cl)c2cccnc2c1O` (stereo unspecified) belongs 48.9%.
On the same count and under the same terms, to `Nc1nc(-c2cccc([N+](=O)[O-])c2)c(N=Nc2ccccc2[N+](=O)[O-])s1` belongs 4.17% (active); to `C/C(=N\NC(=O)CSc1nc2sc3c(c2c(=O)n1-c1ccccc1)CCC(C)C3)c1ccc(Cl)cc1` (stereo unspecified), -1.29% (active).
